M1 antag: blocks human M1 muscarinic receptor; P11229; CHO-K1 hM1, Fluo-8 calcium fluorescence, ACh EC80 antagonist; inhibition, % at 3 µM; 360,000 tested, 1.3% active; AID 588852;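 active = percent inhibition above its own plate's cutoff, namely the mean of that plate's compound wells plus 3 SD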;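 also: peak over basal fluorescence ratio during 140 s after agonist addition; 0% = ACh EC80 plus DMSO and 100% = DMSO alone without agonist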
Target sequence (P11229 whole entry, looked up): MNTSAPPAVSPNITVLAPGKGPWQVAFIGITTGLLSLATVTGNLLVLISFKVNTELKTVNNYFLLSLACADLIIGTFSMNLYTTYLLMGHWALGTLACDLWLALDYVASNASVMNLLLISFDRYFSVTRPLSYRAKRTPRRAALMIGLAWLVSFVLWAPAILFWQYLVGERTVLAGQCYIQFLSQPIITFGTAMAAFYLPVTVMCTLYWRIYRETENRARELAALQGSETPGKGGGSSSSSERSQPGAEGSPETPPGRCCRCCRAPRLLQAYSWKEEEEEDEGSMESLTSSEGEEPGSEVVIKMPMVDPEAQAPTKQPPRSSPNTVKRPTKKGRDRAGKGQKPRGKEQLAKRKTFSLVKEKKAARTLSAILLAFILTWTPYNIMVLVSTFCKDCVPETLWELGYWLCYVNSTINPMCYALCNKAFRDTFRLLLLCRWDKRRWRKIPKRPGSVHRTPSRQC
CHO-K1 Ca PAM: counter-screen for M1 PAMs: effect in parental CHO-K1 cells. ATP EC20, Fluo-8 calcium fluorescence; 0% at ATP EC20, 100% at ATP max. activation, % at 3 µM. 360,000 tested, 0.02% active. AID 602247;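 active = activation above the run cutoff, the mean activation of all test compounds plus 3 SD, cut at about 40% in these data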;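 also: peak over basal fluorescence ratio in a 140 s read after ATP addition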
CHO-K1 Ca ag: counter-screen for M1 agonists: effect in parental CHO-K1 cells; activation, % at 3 µM; Fluo-8 calcium fluorescence; scaled to maximal ATP response, vehicle zero; 360,000 tested, 0.48% active; in the data active = activation above about 15%;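 also: untransfected CHO-K1 host cells lacking M1 receptor as counterscreen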
CHRM1 agonist: human M1 muscarinic receptor agonism; AID 588814; 360,000 tested, 0.33% active; activation, % at 3 µM; CHO-K1 hM1, Fluo-8 calcium fluorescence, agonist mode; 0% DMSO, 100% acetylcholine EC100; P11229;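 active = activation above the run's mean compound activation plus 3 SD, cut at about 16% in these data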;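 also: peak over basal fluorescence ratio within a 140 s kinetic read after compound addition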
CHRM1 PAM: positive allosteric modulators of human M1 muscarinic receptor | CHO-K1 hM1, Fluo-8 calcium fluorescence, ACh EC20; 0% = ACh EC20, 100% = maximal ACh | activation, % at 3 µM | 360,000 tested, 0.088% active | AID 588819; in the data active = activation above about 19%, passing the limit was not always enough
CHO-K1 Ca antag: M1 antagonist counterscreen hit in parental CHO-K1 cells. ATP-induced calcium, Fluo-8 fluorescence. inhibition, % at 3 µM. 360,000 tested, 0.6% active. AID 602250;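 active = inhibition above a per-plate cutoff, the plate's mean sample inhibition plus 3 SD, cut at about 24% in these data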;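 also: 0% = DMSO plus EC80 ATP and 100% = DMSO alone without ATP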
The depositor's hits bear a star. An excerpt weighted towards active compounds, which were near 2.4% of everything screened.

SMILES | M1 antag | CHO-K1 Ca PAM | CHO-K1 Ca ag | CHRM1 agonist | CHRM1 PAM | CHO-K1 Ca antag
C=CCNC(=O)C(C)Sc1ccc(Cl)cc1 (stereo unspecified) | -34 | 15 | 0 | -2 | 10 | -3
CCOC(=O)c1c(C)nc2c(c1-c1cc(OC)ccc1OC)C(=O)c1ccccc1-2 | -16 | 11 | 0 | -4 | 13 | -4
CCOc1ccc(-c2c(C(=O)N/N=C/c3ccc(C)cc3)nnn2-c2nonc2N)cc1 | -15 | 23 | 2 | 19* | 18 | -12
COCCn1nnnc1CN1CCN(C(=O)c2ccco2)CC1 | -7 | 7 | 1 | -6 | 1 | -14
CCN1CCN(c2ncc(C(=O)N3CCN(c4ccccc4OC)CC3)c3ccccc23)CC1 | 21* | 12 | 0 | -7 | -23 | -3
Cn1nnnc1SCC(=O)c1ccc(Br)s1 | 20 | -8 | 0 | -5 | -3 | -4
COc1ccc(Cc2nnc(SCc3nc4ccccc4c(=O)[nH]3)n2C)cc1 | 1 | 8 | 0 | 2 | 0 | -19
C=Cc1cccc(NC(=O)COc2ccccc2)c1 | 18 | -1 | 0 | -3 | -6 | -2
CC(=O)c1cccc(NC(=O)Nc2cccs2)c1 | 2 | -3 | 1 | 5 | 1 | 26*
COCCNC(=O)CN1C(=O)CSc2ccc(S(=O)(=O)N3CCOCC3)cc21 | -4 | 23 | 0 | -3 | 2 | -7
CC1CCN(S(=O)(=O)c2ccccc2)CC1 | -10 | 2 | 0 | -5 | 6 | 2
CCC(=O)Nc1nnc(SCCN2CCOCC2)s1 | 33* | -1 | 9 | -8 | -10 | 10
CCOC(=O)C1=C(C)NC(=O)NC1c1ccc(N(CC)CC)cc1 (stereo unspecified) | 30* | 0 | 0 | -12 | -24 | -2
CCOC(=O)N1CCC(N2CCCC(CO)(Cc3cccc(Cl)c3)C2)CC1 (stereo unspecified) | 39* | 8 | 2 | 0 | -15 | -11
O=C(CN(C(=O)c1csnn1)c1ccccc1)NCc1ccc2c(c1)OCO2 | -6 | -10 | 2 | -4 | 2 | -6
CCC(CC)C(=O)Nc1ccc(Sc2ccc([N+](=O)[O-])cc2)cc1 | 35* | -12 | 10 | -7 | -27 | -8
COc1ccccc1N1CCN(C(=O)c2cc(-c3ccco3)on2)CC1 | 0 | 13 | 0 | -3 | 2 | 3
C#CCNC(=O)C1=C[C@@H](c2ccc(Br)cc2)C[C@@H](OCCCCO)O1 | -3 | 2 | 0 | -4 | 10 | -10
CCOC(=O)NNC(=O)C1CCC(C)CC1 (stereo unspecified) | -11 | 9 | 19* | -3 | 12 | 6
CCC(C)NC(=O)Cn1c(=O)n(CCCC(=O)NCc2ccccc2Cl)c(=O)c2ccccc21 (stereo unspecified) | -15 | 8 | 0 | -1 | 9 | -3
O=C(CSc1nc(-c2ccc(F)cc2)cc(C(F)(F)F)n1)NCCN1CCOCC1 | -12 | 2 | 0 | -3 | 6 | -5
Cc1ccc(/C=C/C(=O)NCCCN2CCN(CCCNC(=O)/C=C/c3ccc(C)cc3)CC2)cc1 | -10 | 15 | 0 | -8 | 6 | -11
COc1ccc(/C=C/C(=O)NCCCN2CCCC2)cc1 | 41* | 4 | 6 | -8 | -15 | -2
Cc1cc(-c2nnc(SCC(=O)Nc3ccccc3C(F)(F)F)o2)c(C)n1-c1ccccc1 | -12 | 7 | 7 | 17* | -8 | -6
O=[N+]([O-])c1ccc(NC(=S)NCc2ccc(F)cc2)cc1 | 28* | -15 | 15 | 8 | -12 | 24*
SMILES | M1 antag | CHO-K1 Ca PAM | CHO-K1 Ca ag | CHRM1 agonist | CHRM1 PAM | CHO-K1 Ca antag
CCOC(=O)c1c(C)oc2c1c(CN1CCN(C(=O)OCC)CC1)c(O)c1ccccc12 | 1 | 6 | 2 | 17* | -8 | 0
C=CCn1c(SCCN2CCCCC2)nc2c1c(=O)[nH]c(=O)n2C | 28* | -4 | 0 | -12 | -20 | 20
CCOC(=O)N1CCC(N2Cc3cccc(C(=O)NCc4ccc(C)cc4)c3C2=O)CC1 | -7 | -1 | 0 | -3 | -1 | 5
CS(=O)(=O)N1CCc2cc(S(=O)(=O)Nc3ccc4c(c3)OCCO4)ccc21 | 33* | 3 | 15 | 3 | -24 | -1
Nc1nc(Cl)cc(N2CCC(c3cc(-c4ccc(Cl)cc4)n[nH]3)CC2)n1 | 38* | 0 | 21* | 14 | -18 | -1
Cc1ccc(CC(NC(=O)c2ccccc2)C(=O)NC(Cc2ccccc2)C(=O)O)cc1 (stereo unspecified) | 0 | 19 | 1 | -2 | -2 | -6
Cc1ccc(NC(=O)CCC(C(=O)O)N2C(=O)c3ccccc3C2=O)cc1 (stereo unspecified) | 0 | -2 | 0 | -3 | 5 | 0
Nn1c(Cc2ccccc2F)nnc1SCC(=O)Nc1cccc(S(=O)(=O)NC2=NCCCCC2)c1 | 11 | 7 | 1 | -2 | -3 | 0
FC(F)(F)Oc1ccccc1C(c1nnnn1C1CCCC1)N1CCN(C/C=C/c2ccccc2)CC1 (stereo unspecified) | 56* | 17 | 1 | -4 | -25 | -9
Cc1ccc(C)c(NC(=O)C(c2ccccc2)N2CCN(CC(=O)N3CCOCC3)CC2)c1 (stereo unspecified) | -5 | 21 | 2 | -1 | 7 | -14
COc1ccccc1-n1cc(-c2ccc(Cl)cc2)[nH]c1=O | 3 | -3 | 0 | -1 | 3 | 9
C[C@H](CO)N1C[C@H](C)[C@H](CN(C)Cc2ccccc2)Oc2ccc(NC(=O)Nc3ccc(F)cc3)cc2C1=O | -2 | 12 | 0 | -11 | -2 | -6
COc1cccc(NC(=O)COC(=O)c2c3c(nc4ccccc24)CCC(C)C3)c1 (stereo unspecified) | 48* | 10 | 3 | -3 | -18 | 8
COc1cccc(Cn2nnc(C(=O)Nc3cc(C)ccc3OC)c2N)c1 | -17 | -12 | 0 | 2 | 9 | 26*
Cc1cc(C)n(/N=C/c2cccs2)c(=O)c1C#N | 6 | -12 | 0 | -8 | 1 | 21
Cc1ncc(CO)c2cc(S(=O)(=O)c3ccc(F)cc3)c(=O)oc12 | 23* | 5 | 0 | -1 | -13 | -13
Cc1ccc(CS(=O)(=O)c2cn(CC(=O)Nc3ccon3)c3ccccc23)cc1 | 1 | -1 | 19* | -1 | 3 | 7
COc1cccc2c1OC1(C)CC2NC(=O)N1c1cccc(C(=O)Nc2ccc3c(c2)OCCO3)c1 (stereo unspecified) | 28* | 1 | 3 | -1 | -13 | 14
CN1C[C@@H]2C(c3ccc(Cl)nc3)C3(c4cccnc4)CC2(C3)[C@H]1c1ccccc1 (stereo partly specified) | 54* | 1 | 1 | -14 | -37 | -15
COc1ccc([C@H]2CC(=O)C=C(c3ccc(CNC(=O)OC(C)(C)C)cc3)C2)cc1 | 34* | -18 | 9 | -4 | -23 | 1
CCN(CC)CCNc1ccnc2cc(Cl)ccc12 | -5 | 8 | 1 | -14 | -4 | -18
CCOc1ccc(/C=N/NC(=O)c2nnn(-c3nonc3N)c2-c2cccs2)cc1 | 27 | 15 | 34* | 44* | -2 | 0
c1cc2c(cc1CN1CCN(C3CCCCCC3)CC1)OCO2 | 64* | 3 | 0 | -10 | -25 | -15
